{"source": "PubChem BioAssay AID1259422", "about": "(The Scripps Research Institute Molecular Screening Center, 2018)", "note": "Among all 640,000 compounds or so, about 9,300 (1.5%) were called active. No stated cut-off is given here; in the data, active means inhibition above about 32%; inactive means the rest. This excerpt belongs to a sample that is enriched for actives.", "data": [{"assay": "TEAD-YAP interaction inhibition, primary screen, TEAD-YAP interaction inhibitor project, luminescence, HEK-TIYL cells (AID 1259422);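 further: 0% = median of test compound wells and 100% = reference inhibitor wells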", "conditions": "TEAD-Gal4/YAP UAS-luciferase luminescence, at 9.12 µM, hits give high values", "values": [{"smiles": "N#Cc1c(-c2ccc(F)cc2)cc(C2CC2)nc1SCCN1C(=O)c2ccccc2C1=O", "inhibition": "7.65% (inactive)"}, {"smiles": "CCOc1ccccc1C1C(C(=O)OC)=C(C)NC2=C1C(=O)CC(c1ccccc1)C2", "note": "(configuration not stated)", "inhibition": "-5.16% (inactive)"}, {"smiles": "Cc1csc(NC(=O)/C=C/c2ccc(F)cc2)n1", "inhibition": "-40.2% (inactive)"}, {"smiles": "CCOC(=O)c1nnn(CC(=O)Nc2cccc(C)c2)c1C(=O)OCC", "inhibition": "-6.24% (inactive)"}, {"smiles": "c1ccc(-n2cnc3c(NCCN4CCOCC4)nc(Nc4ccc(-n5ccnc5)cc4)nc32)cc1", "inhibition": "61.3% (active)"}, {"smiles": "COCCNc1c(C(C)Cc2ccc3c(c2)OCO3)nc2cnccn12", "note": "(configuration not stated)", "inhibition": "-1.93% (inactive)"}, {"smiles": "Cc1ccc2nc3[nH]c4ccccc4c3nc2c1", "inhibition": "35% (active)"}, {"smiles": "C=CCn1c(=S)[nH]c2sc3c(c2c1=O)CCCCC3", "inhibition": "8.8% (inactive)"}, {"smiles": "CCOc1ccc(C2C(C#N)=C(N)N(c3cccc(C)c3)C3=C2C(=O)CC(C)(C)C3)cc1", "note": "(configuration not stated)", "inhibition": "56.6% (active)"}, {"smiles": "COc1cccc(OC)c1C(=O)N1CCN(c2cccc(C)c2C)CC1", "inhibition": "4.01% (inactive)"}, {"smiles": "COc1cccc(NC(=S)NC(=O)CC(C)C)c1", "inhibition": "-50% (inactive)"}, {"smiles": "O=C(CSCC(=O)N1CCCC1)Nc1nc(-c2ccc(Cl)s2)cs1", "inhibition": "-0.25% (inactive)"}, {"smiles": "O=C1OCC2=C1C(c1ccc([N+](=O)[O-])cc1)c1cc3c(cc1N2)OCO3", "note": "(configuration not stated)", "inhibition": "51.2% (active)"}, {"smiles": "CC1=NN(c2ccccc2)C(=O)C1Cl", "note": "(configuration not stated)", "inhibition": "17% (inactive)"}, {"smiles": "Cc1ccc(-c2cncc(-c3cc(NCc4ccco4)nc(C)n3)c2)cc1", "inhibition": "-4.33% (inactive)"}, {"smiles": "Cc1ccc(/C=N\\NC(=O)c2cc(C(C)(C)C)[nH]n2)cc1", "inhibition": "45.2% (active)"}, {"smiles": "CC(C)N(CCNC(=O)c1ccnc(Nc2ccc(C(F)(F)F)cc2)c1)C(C)C", "inhibition": "-16% (inactive)"}, {"smiles": "CC1CN(CCC(=O)N2CCCN(C3Cc4ccccc4C3)CC2)Cc2ccccc2O1", "note": "(configuration not stated)", "inhibition": "-10.5% (inactive)"}, {"smiles": "O=C(Nc1nc(-c2ccc3ccccc3c2)cs1)c1cc(-c2ccc(Br)cc2)nc2ccccc12", "inhibition": "-0.33% (inactive)"}, {"smiles": "CSc1nnc(-c2ccncc2)n1CCCN1CCCC1=O", "inhibition": "58.9% (active)"}, {"smiles": "COc1ccc(NC(=O)/C(=C\\c2ccc3c(c2)OCO3)NC(=O)c2ccccc2Cl)c(OC)c1", "inhibition": "21.2% (inactive)"}, {"smiles": "O=C(CSc1nnc2ncccn12)N1CCCc2ccccc21", "inhibition": "-3.81% (inactive)"}, {"smiles": "O=C(CCSc1ccccc1)Nc1cccc2ccc(-n3ccnc3)nc12", "inhibition": "-3.58% (inactive)"}, {"smiles": "CCOC(=O)c1ccc(NC(=O)c2ccc(S(=O)(=O)N3CCN(C(=O)OCC)CC3)cc2)cc1", "inhibition": "-0.65% (inactive)"}, {"smiles": "CS(=O)(=O)c1ccc(NCc2ccco2)cc1", "inhibition": "-0.14% (inactive)"}, {"smiles": "CN(C)c1ccc(C=NCC(O)CN=Cc2ccc(N(C)C)cc2)cc1", "note": "(configuration not stated)", "inhibition": "3.49% (inactive)"}, {"smiles": "CC1CCCC(NC(=O)C2N(C3CCCC(C)C3C)C(=O)C3C(C(=O)Nc4cccc(Cl)c4)C4C=CC32O4)C1C", "note": "(configuration not stated)", "inhibition": "-7.64% (inactive)"}, {"smiles": "COc1ccc(/C=N/NC(=O)CN(C)c2ccccc2)cc1OC", "inhibition": "-17.2% (inactive)"}, {"smiles": "CC(=O)c1cc(Cl)cc(Cl)c1O", "inhibition": "-4.24% (inactive)"}, {"smiles": "COc1cc(NC(=O)c2sc3nc(C)nc(N4CCN(C)CC4)c3c2C)cc(OC)c1", "inhibition": "4.26% (inactive)"}, {"smiles": "CC(=O)C1=C(O)C(=O)N(c2ccc(C(=O)O)c(O)c2)C1c1ccccc1", "note": "(configuration not stated)", "inhibition": "1.91% (inactive)"}, {"smiles": "N#CCOc1ccc2c(=O)c(Oc3ccc4ccccc4c3)coc2c1", "inhibition": "5.86% (inactive)"}, {"smiles": "CCOc1ccc(C(=O)Nc2sc3c(c2C(N)=O)CC(C)CC3)cc1", "note": "(configuration not stated)", "inhibition": "2.83% (inactive)"}, {"smiles": "CC(CCc1ccco1)NC(=O)C1CCN(c2nc3ccccc3n2C)CC1", "note": "(configuration not stated)", "inhibition": "9.58% (inactive)"}, {"smiles": "CCC(=O)Nc1ccc(NC(=O)COc2ccc(Br)cc2)cc1C", "inhibition": "0.24% (inactive)"}, {"smiles": "O=c1c2cc(Cl)ccc2[nH]c(=S)n1Cc1cccnc1", "inhibition": "-1.08% (inactive)"}, {"smiles": "N#Cc1ccccc1S(=O)(=O)Nc1ccc(Cl)cc1", "inhibition": "7.64% (inactive)"}, {"smiles": "O=C1CCCN1CCCNc1nc(Nc2ccc(-n3ccnc3)cc2)nc2c1ncn2CCN1CCCC1=O", "inhibition": "4.85% (inactive)"}, {"smiles": "COc1ccc(C2C(C#N)=C(N)Oc3cc(C)n(Cc4ccco4)c(=O)c32)c(OC)c1", "note": "(configuration not stated)", "inhibition": "6.86% (inactive)"}, {"smiles": "Cc1cc(Cl)cc(Cl)c1OCCOCCN(C)CCO", "inhibition": "3.38% (inactive)"}, {"smiles": "CCN(CC)C(=O)c1cc2cc3ccc(OC)cc3nc2o1", "inhibition": "58% (active)"}, {"smiles": "Cc1c(C(=O)Nc2ccc(F)cc2F)sc2ncnc(N3CCc4ccccc4C3)c12", "inhibition": "12.9% (inactive)"}, {"smiles": "Cc1cccc(C(=O)NCc2nnc(SCC(=O)N3N=C(c4cccs4)CC3c3ccc(F)cc3)n2C)c1", "note": "(configuration not stated)", "inhibition": "10.4% (inactive)"}, {"smiles": "COc1cc(C=Nc2ccc(NC(C)=O)cc2)ccc1OC(=O)c1cccs1", "inhibition": "-6.6% (inactive)"}, {"smiles": "O=C(NCc1ccon1)c1cccc(OC2CCN(C(=O)C3CC3)CC2)c1", "inhibition": "-8.88% (inactive)"}, {"smiles": "COc1ccc(-c2csc(=Nc3ccccc3)n2C)cc1", "inhibition": "-28.4% (inactive)"}, {"smiles": "CCOCCOC(=O)COc1ccc2c(C)cc(=O)oc2c1", "inhibition": "3.62% (inactive)"}, {"smiles": "CCC(Oc1ccccc1)C(=O)NC(C)C", "note": "(configuration not stated)", "inhibition": "12.4% (inactive)"}, {"smiles": "O=C(Cn1c(SCC(=O)N2CCCC2)nc2ccccc21)NC1CCCC1", "inhibition": "3.72% (inactive)"}, {"smiles": "COc1ccc(Cn2nnc(C(=O)Nc3cccc(Cl)c3)c2N)cc1", "inhibition": "-9.56% (inactive)"}, {"smiles": "Oc1ccc(CCNc2nc(Nc3ccc(N4CCOCC4)cc3)nc3c2ncn3-c2ccccc2)cc1", "inhibition": "9.04% (inactive)"}, {"smiles": "C=CC(=O)Nc1ccc(OC)cc1OC", "inhibition": "43.2% (active)"}, {"smiles": "CCOc1ccc2nc(NC(=O)C3CC3)sc2c1", "inhibition": "-49.8% (inactive)"}, {"smiles": "CN(C)CCNc1ccnc2c(-c3ccsc3)cnn12", "inhibition": "-57.5% (inactive)"}, {"smiles": "COc1ccc(-c2nc(C)cc(Nc3cc(OC)c(OC)c(OC)c3)n2)cc1", "inhibition": "46.8% (active)"}, {"smiles": "O=C(NCCc1ccsc1)c1ccccc1Cl", "inhibition": "46.4% (active)"}, {"smiles": "Cc1ccc2c(c1)CN(CCC(=O)NCC(C)(C)CO)CC(C)O2", "note": "(configuration not stated)", "inhibition": "5.33% (inactive)"}, {"smiles": "Fc1ccc(CN2CCOCC2)cc1F", "inhibition": "-5.29% (inactive)"}, {"smiles": "c1cc(-c2ocnc2-c2ncco2)cc(Nc2ccc(N3CCOCC3)cc2)n1", "inhibition": "38.6% (active)"}, {"smiles": "O=[N+]([O-])c1ccc2cnn(-c3cccc(C(F)(F)F)c3)c2c1", "inhibition": "-0.71% (inactive)"}, {"smiles": "Cc1nc(C)n(-c2ccc(Nc3ncc4ccc(-c5cnn(C)c5)cc4n3)cc2)n1", "inhibition": "84.9% (active)"}, {"smiles": "O=C(Nc1ccc(N2CCOCC2)cc1)c1csc(Nc2ccc(-n3ccnc3)cc2)n1", "inhibition": "17.6% (inactive)"}]}]}
